This note sets out measurements from PubChem BioAssay (Tox21).

Records with an inconclusive call do not appear. Activity calls are given as the source filed them. Unless noted, the call rests on the fitted dose curve; in most records, active means well fitted curve in the direction sought with a large enough effect in the repeat runs; inconclusive means weak or mixed curves; inactive means no such curve, though single readings can be large; an effect the other way counts as inactive or inconclusive.

Test [1] can be described thus: qHTS assay for small molecule agonists of the p53 signaling pathway (AID 651631; calls by dose curve; further: nearly all actives have a fitted effect of over 15% in size; further: potency means the concentration at half of the fitted maximal effect). The method, boiled down: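 Stably transfected HCT-116 cells (beta-lactamase behind p53 response elements) get compounds after a 5 h settling period; 16 h later at 37 °C, FRET substrate is loaded and fluorescence read after 2 h.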
Test [2] is described as follows: qHTS assay for small molecules that induce genotoxicity in human embryonic kidney cells expressing luciferase-tagged ATAD5 (AID 651632). Further: nearly all actives have a fitted effect of over 15% in size. The method, boiled down:
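Luminescent reporter readout, HEK293T ATAD5-luc line: 16 hr drug exposure (37C, 5% CO2) followed by Amplite, 30 min RT.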
Background: Quantitative high-throughput screening tests each substance at several concentrations.

Test [3] is described as follows: qHTS assay for small molecule agonists of the p53 signaling pathway - cell viability (AID 651633; calls by dose curve; further: nearly all actives have a fitted effect of over 30% in size; further: potency means the concentration at half of the fitted maximal effect). The method, boiled down:
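p53RE-bla cells were treated with compound for 16 hours at 37 C. Cytotoxicity was then measured as CellTiter-Glo luminescence after 30 min at room temperature.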

Test [4] can be described thus: qHTS assay for small molecules that induce genotoxicity in human embryonic kidney cells expressing luciferase-tagged ATAD5 - cell viability (AID 651634; calls by dose curve; further: nearly all actives have a fitted effect of over 25% in size). The method, boiled down: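 Viability read: CellTiter-Fluor fluorescence, 30 min at 37C. Cells: HEK293T, luciferase-tagged ATAD5. Exposure: 15.5 hr, 37C, 5% CO2, compound or DMSO vehicle.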
A short description of test [5]: qHTS assay for small molecule disruptors of the mitochondrial membrane potential - cell viability (AID 720634; calls by dose curve;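 further: human HepG2 liver cancer cells; series mostly up to about 83 µM; nearly all actives have a fitted effect of over 20% in size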). The method, boiled down:
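HepG2, 1 hr compound, 37 C. ATP luminescence via CellTiter-Glo, 30 min RT, same well as m-MPI.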

Test [6] is described as follows: qHTS assay for small molecule disruptors of the mitochondrial membrane potential (AID 720635). Further: potency means the concentration at half of the fitted maximal effect. In outline: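 HepG2 cells exposed to compound 1 hr at 37C, then Mito-MPS dye 30 min. Ratio read of aggregate (540/590 nm) versus monomer (490/535 nm) fluorescence.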
Test [7] is described as follows: qHTS assay to test for compound auto fluorescence at 535 nm (green) in HepG2 cells (AID 720675).
The nature of test [8]: qHTS assay to test for compound auto fluorescence at 460 nm (blue) in HEK293 cells (AID 720678). In outline:
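After cell attachment (4-5 hr, 37C), compounds were pinned onto HEK293 monolayers in 10% dialyzed FBS medium. The blue channel (405/460 nm) was read following overnight culture. Equivalency was calculated against triamterene.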

The nature of test [9]: qHTS assay to test for compound auto fluorescence at 590 nm (red) in HEK293 cells (AID 720679). The method, boiled down:
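Plates of HEK293 cells (10% dialyzed FBS) are treated with 23 nL compound or DMSO vehicle after a 4-5 hr attachment period, incubated overnight at 37C, and read for red fluorescence at 540/590nm.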

The nature of test [10]: qHTS assay to test for compound auto fluorescence at 535 nm (green) in HEK293 cells (AID 720680).
Test [11] is described as follows: qHTS assay to test for compound auto fluorescence at 460 nm (blue) in HEK293 cell free culture (AID 720681). In outline: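 Compounds were added to cell-free DMEM with 10% FBS and fluorescence read directly. The blue channel used 405 nm excitation and 460 nm emission, with triamterene as the reference fluorophore.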
Test [12] in a line: qHTS assay to test for compound auto fluorescence at 590 nm (red) in HEK293 cell free culture (AID 720683). The method, boiled down: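 Cell-free wells of DMEM with 10% FBS received compound, and intrinsic fluorescence was read at excitation/emission 540/590 nm. Values expressed as equivalence to Rose Bengal sodium.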
Test [13] can be described thus: qHTS assay to test for compound auto fluorescence at 590 nm (red) in HepG2 cell free culture (AID 720684). The method, boiled down: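 Compounds are added to culture medium (MEM, 10% FBS) lacking cells, then fluorescence is read at excitation 540 nm, emission 590 nm, with Rose Bengal sodium as the equivalency standard.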
The nature of test [14]: qHTS assay to test for compound auto fluorescence at 460 nm (blue) in HepG2 cell free culture (AID 720685). In outline: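 Compound (23 nL) or DMSO pinned into cell-free MEM with 10% FBS; blue fluorescence read at 405/460 nm excitation/emission, expressed as auto-fluorescence equivalency to triamterene.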
Test [15] in a line: qHTS assay to test for compound auto fluorescence at 535 nm (green) in HepG2 cell free culture (AID 720686).
The nature of test [16]: qHTS assay to test for compound auto fluorescence at 460 nm (blue) in HepG2 cells (AID 720687). In outline: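 HepG2 cells in MEM with 10% FBS, attached overnight at 37 C, were exposed to compound or DMSO for 1 hr at 37 C, 5% CO2. Blue fluorescence was read at 405/460 nm, with triamterene as reference fluorophore.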
For test [17], the target named is Glucocorticoid receptor (Homo sapiens) (UniProt P04150). Put plainly: qHTS assay to identify small molecule agonists of the glucocorticoid receptor (GR) signaling pathway (AID 720691; active means well fitted activation curve with a large enough effect in the signal ratio in the repeat runs, not every such curve was filed as active; the % refers to the signal ratio). In outline: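 qHTS in GR-bla HeLa cells: 4 h settling at 37 C/5% CO2, 18 h compound incubation at 37 C, 2 h LiveBLAzer B/G FRET substrate at room temperature, fluorescence intensity measured.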
Chain of Glucocorticoid receptor (Homo sapiens) (P04150 whole entry, looked up): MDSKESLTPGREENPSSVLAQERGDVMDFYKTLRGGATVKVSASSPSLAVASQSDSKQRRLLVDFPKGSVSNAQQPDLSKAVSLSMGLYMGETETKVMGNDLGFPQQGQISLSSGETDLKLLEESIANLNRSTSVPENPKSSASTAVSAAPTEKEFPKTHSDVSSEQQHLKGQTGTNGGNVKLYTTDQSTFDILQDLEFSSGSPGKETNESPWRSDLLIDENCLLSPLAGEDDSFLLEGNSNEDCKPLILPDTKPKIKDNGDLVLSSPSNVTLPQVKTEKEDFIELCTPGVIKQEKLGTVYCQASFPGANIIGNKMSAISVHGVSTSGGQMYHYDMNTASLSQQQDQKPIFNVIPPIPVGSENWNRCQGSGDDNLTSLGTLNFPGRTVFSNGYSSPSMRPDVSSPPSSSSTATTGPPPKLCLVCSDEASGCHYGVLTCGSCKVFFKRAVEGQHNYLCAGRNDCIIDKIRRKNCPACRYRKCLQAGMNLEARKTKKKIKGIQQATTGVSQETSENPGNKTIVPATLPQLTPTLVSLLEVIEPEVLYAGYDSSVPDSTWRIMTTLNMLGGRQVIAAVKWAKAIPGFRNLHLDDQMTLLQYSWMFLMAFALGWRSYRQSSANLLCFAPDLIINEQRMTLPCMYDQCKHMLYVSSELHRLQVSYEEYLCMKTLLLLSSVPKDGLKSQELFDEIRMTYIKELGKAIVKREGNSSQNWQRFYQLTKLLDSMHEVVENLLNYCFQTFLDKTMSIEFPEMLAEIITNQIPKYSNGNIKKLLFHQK

Test [18] in a line: qHTS assay to test for compound auto fluorescence at 590 nm (red) in HepG2 cells (AID 720674). In outline:
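Seeding: 2,000 HepG2 cells/well, MEM/10% FBS, overnight 37 C. Dosing: compound vs DMSO. Incubation: 1 hr, 37 C, 5% CO2. Read: fluorescence 540 ex/590 em, Rose Bengal sodium as red reference.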

Test [19] can be described thus: qHTS assay to test for compound auto fluorescence at 535 nm (green) in HEK293 cell free culture (AID 720682). In outline:
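Using fluorescein as calibrant, autofluorescence was quantified at 485/535 nm in cell-free DMEM containing 10% FBS after pintool addition of compound or vehicle.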

The target of test [20] is Glucocorticoid receptor (Homo sapiens) (UniProt P04150). Put plainly: qHTS assay to identify small molecule antagonists of the glucocorticoid receptor (GR) signaling pathway (AID 720692; active means well fitted inhibition curve with a large enough effect in the signal ratio in the repeat runs, not every such curve was filed as active; the % refers to the signal ratio; further: potency means the concentration at half of the fitted maximal effect). In outline: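 Inhibition of glucocorticoid signalling is measured in HeLa cells with a GRE-controlled beta-lactamase reporter; cells are co-treated with compound and 5 nM dexamethasone (final) for 18 h before FRET substrate readout.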

As for `CCBr`, the Potency entry in test [1], in [2], in test [3], in [4], in test [5] and in test [6] was “inactive” in each case. Moreover, the outcome in [7], in [8], in test [9], in [10], in test [11] and in test [12] was inactive. In addition, the call in test [13], in test [14], in test [15], in test [16] and in [17] was inactive.
Regarding `CC/C(=N\OC/C=C/Cl)C1=C(O)CC(C2CCOCC2)CC1=O` (configuration not stated), the Potency entry in test [1], in test [2], in test [3], in test [4], in test [5] and in test [6] was “inactive” throughout. In addition, the Potency entry in test [20] was “inactive”. Further, the call in [18], in test [7], in test [8], in test [9], in test [10] and in test [19] was inactive. In addition, the call in test [12], in test [13], in [14], in test [15], in test [16] and in test [17] was inactive.
For `[O-][Cl+]O`, the Potency entry in test [1], in test [2], in test [3], in [4], in test [5] and in [6] was “inactive” in each case. The Potency entry in [20] was “inactive”. In addition, the call in [18], in test [7], in [8], in test [9], in test [10] and in test [11] was inactive. Also, the outcome in test [19], in test [12], in [13], in test [14], in [15] and in test [16] was inactive. Further, the call in test [17] was inactive.
For the compound `CC(c1ccc(O)cc1)(c1ccc(O)cc1)c1ccc(O)cc1`, the Potency in [1] is 6.86 µM (active); in [3], 6.86 µM (active); in [6] it was 48.6 µM (active); in test [20], 19.5 µM (active). Further, the Potency result in [2], in [4] and in test [5] was “inactive” throughout. Moreover, the result in [18], in test [7], in test [8], in test [9], in [10] and in test [11] was inactive. Moreover, the outcome in test [19], in [12], in test [13], in test [14], in test [15] and in test [16] was inactive.
Regarding `Cc1cc(=O)[nH]o1`, the Potency result in test [1], in [2], in test [3], in test [4], in test [5] and in test [6] was “inactive” each time. For the same compound, in [20], the Potency entry was “inactive”. Further, the compound was classed as inactive in test [18], in test [7], in [8], in test [9], in test [10] and in test [11]. Further, the compound was classed as inactive in test [19], in [12], in test [13], in test [14], in test [15] and in test [17].
Regarding `CCCCCCC#N`, the Potency entry in test [1], in test [2], in test [3], in [4] and in test [5] was “inactive” throughout. In addition, the compound was called inactive in test [18], in [7], in test [8], in [9], in [10] and in test [11]. Moreover, the outcome in test [19], in test [12], in test [13], in [14], in test [15] and in test [16] was inactive.
For `CCCCNP(N)(N)=S`, the Potency entry in [1], in test [2], in test [3], in [4], in test [5] and in [6] was “inactive” throughout. Also, the compound was called inactive in test [18], in test [7], in [8], in [9], in test [10] and in [19]. Moreover, the compound was called inactive in [12], in [13], in test [14], in test [15], in [16] and in [17].
On to `CCOP(=O)(OCC)SCCSCC`, for which the Potency entry in [1], in test [2], in test [3], in test [4], in test [5] and in test [6] was “inactive” each time. The result in test [18], in test [7], in test [8], in [9], in test [10] and in [11] was inactive. Further, the result in test [19], in test [12], in [13], in test [14], in test [15] and in [16] was inactive.
